Records with an inconclusive call do not appear. Activity calls are given as the source filed them. The calls were made as follows: active = hit-call score of the fitted dose curve at least 0.9, where 1 is the maximum; inconclusive = response in the unintended direction; inactive = score below 0.9.
Assay: ACEA_ER_AUC_viability: ACEA Biosciences xCELLigence Real-Time Cell Analysis on Estrogen Receptor Agonism for Viability (AID 2283782);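 also: continuous compound exposure with impedance area under curve over 80 h; hit means loss of impedance signal meaning reduced cell growth or viability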
Outline: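 T-47D; phenol red-free RPMI1640 + 10% CS-FBS; 8 conc., 1:4 serial, max 100 uM final, ≤0.5% DMSO; n = 2; continuous exposure; impedance monitored to 80 h post-dose; AUC vs DMSO.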

SMILES | AC50 | outcome
C=C(C)CCO | 65.9 µM (active) | 
CC(=O)[C@H]1[C@H](C#N)C[C@H]2[C@@H]3CC=C4C[C@@H](O)CC[C@]4(C)[C@H]3CC[C@@]21C |  | inactive
CCCCCCCCCCC=CC#N | 50 µM (active) | 
O=Nc1ccc(O)cc1 |  | inactive
CC/C=C\CCOC(=O)CCCCC |  | inactive
CO[Si](CCC1CCC2OC2C1)(OC)OC (stereo not given) | 37.7 µM (active) | 
CCCCCCC(O)CO (stereo not given) | 40 µM (active) | 
COC(=O)c1ccccc1OC | 50 µM (active) | 
CCCCCCOC(=O)C(C)CC (stereo not given) | 66.7 µM (active) | 
CN(C)c1ccc(C(=N)c2ccc(N(C)C)cc2)cc1 | 32.3 µM (active) | 
C=CCOCC(O)CCl (stereo not given) |  | inactive
CCCOC(=O)CCCCC(=O)OCCC | 50 µM (active) | 
COC(=O)/C=C\C(=O)O |  | inactive
CC/C=C\C/C=C\C/C=C\CCCCCCCC(=O)O |  | inactive
CCCCC/C=C\C/C=C\CCCCCCCC(=O)OC | 65.3 µM (active) | 
Nc1ccc(N=Nc2ccccc2)c(N)n1 |  | inactive
CCOC(=O)CC |  | inactive
CC(C)(C)c1ccc(OC(=O)c2ccccc2O)cc1 | 66.2 µM (active) | 

SMILES | AC50 | outcome
O=c1n(CCO)c(=O)n(CCO)c(=O)n1CCO |  | inactive
CC(=O)c1ccc2c(c1)CCCC2 | 31.7 µM (active) | 
C=COCCCC |  | inactive
CC1(C)S[C@@H]2[C@H](NC(=O)COc3ccccc3)C(=O)N2[C@H]1C(=O)O |  | inactive
O=C1CCCCCCCCCCC(=O)OCCO1 | 68.3 µM (active) | 
CCOC(=O)[C@H](C)O |  | inactive
O=S1(=O)OC(c2ccc(O)cc2)(c2ccc(O)cc2)c2ccccc21 |  | inactive
CCCNC(=O)NS(=O)(=O)c1ccc(Cl)cc1 |  | inactive
Cc1cccc(C(=O)O)c1 |  | inactive
Cc1cc(C)c(C)cc1C |  | inactive
CC(C)CC(O)Cc1ccccc1 (stereo not given) |  | inactive
CCCC(C)CCC(C)=O (stereo not given) |  | inactive
CNC(=S)NN |  | inactive
O=P(O)(O)Oc1ccccc1 | 50 µM (active) | 
CC(=O)C=CC1C(C)=CCC(C)C1(C)C (stereo not given) |  | inactive
O=C(OCC1CCC2OC2C1)C1CCC2OC2C1 (stereo not given) |  | inactive
O=C(O)CCCC[C@@H]1SC[C@@H]2NC(=O)N[C@@H]21 |  | inactive

From PubChem BioAssay (EPA / NIEHS)
